Compound activity from PubChem BioAssay.
SMN2 splice up: increases expression of the SMN2 splice variant; Potency, µM (highest dose often 46.1 µM), inactives show at the highest dose activity change, positive = activation, actives largely listed as activators; HEK293 SMN2-luciferase splicing reporter, luminescence, 30-36 h; hit rate 2.8% among 210,000; also: % of control where 0% means no effect; nearly all actives have a fitted effect of over 55% in size
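HEK293 cells carry an SMN2 […]–luciferase reporter in which exon 7 inclusion puts luciferase in frame. Cells were plated 10-12 h before compound addition, then incubated 30-36 h at 37C. ONE-Glo luminescence was read; sodium butyrate at 4.5 mM final served as control.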
Rab9 prom act: activators of Rab9 promoter; Huh7 Rab9 promoter-luciferase reporter, luminescence, 24 h; Potency, µM (top dose mostly 9.22 µM), without a hit: top-dose activation, negative = inhibition, actives largely listed as activators; hit rate 2.8% among 320,000; AID 485297; also: % of control where 0% means no effect; nearly all actives have a fitted effect of over 60% in size
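Promoter activation is measured as luciferase luminescence in Huh7 cells stably transfected with a Rab9 promoter–luciferase construct, following 24 h compound exposure at 37 °C and 10 min reagent incubation at ambient temperature.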
ELG1 genotox: inducers of genotoxicity in HEK293T ELG1-luciferase cells; HEK293T ELG1-luciferase reporter, luminescence, 16 h; Potency, µM (top dose mostly 46 µM), for inactives: top-dose activity change, positive = activation, most hits filed as activators; hit rate 1.3% among 330,000; AID 504466; also: % of control where 0% means no effect; nearly all actives have a fitted effect of over 60% in size
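Quantitative HTS format in 1536-well plates. HEK293T ELG1-luciferase reporter cells receive test compound and are incubated 16 hr at 37 °C, 5% CO2; ONE-Glo added, 30 min room temperature, then luminescence read.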
ELG1 repair inh: inhibitors of ELG1-dependent DNA repair in HEK293T cells; HEK293T ELG1-luciferase reporter, luminescence, 16 h; DNA damage induced by 5-fluorouridine; Potency, µM (doses to about 46.1 µM), for inactives: at the highest dose activity change, negative = inhibition, usual class: inhibitors; hit rate 2.3% among 330,000; AID 504467; also: % is scaled to controls: 0 for no effect and ±100 for the full control effect; nearly all actives have a fitted effect of over 55% in size
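Step one: seed 2,000 cells per well. Step two: pin-transfer compound or DMSO alongside 5-fluorouridine. Step three: incubate 16 hr, 37 °C, 5% CO2. Step four: add ONE-Glo, wait 30 min, read luminescence.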
NPC1 promoter act: activates the NPC1 promoter; Potency, µM (titrated, usually from 9.22 µM), without a hit: at the top dose activation, most hits filed as activators; Huh7 NPC1 promoter luciferase reporter, 24 h; hit rate 2.4% among 320,000; AID 485313; also: % of control where 0% means no effect; nearly all actives have a fitted effect of over 60% in size
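NPC1 promoter–luciferase Huh7 cells; 24 h compound; luminescence.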
FLuc counter: firefly luciferase modulation, counter-screen for miR-21 project | AID 588342 | purified FLuc, Km substrates, luminescence inhibition | Potency, µM (doses to about 57.5 µM), for inactives: at the top dose activity change, negative = inhibition, most hits filed as inhibitors | hit rate 6.9% among 360,000;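 also: plate controls were vehicle for no effect and reference inhibitor for full effect; nearly all actives have a fitted effect of over 55% in size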
Target sequence (P08659 whole entry, looked up): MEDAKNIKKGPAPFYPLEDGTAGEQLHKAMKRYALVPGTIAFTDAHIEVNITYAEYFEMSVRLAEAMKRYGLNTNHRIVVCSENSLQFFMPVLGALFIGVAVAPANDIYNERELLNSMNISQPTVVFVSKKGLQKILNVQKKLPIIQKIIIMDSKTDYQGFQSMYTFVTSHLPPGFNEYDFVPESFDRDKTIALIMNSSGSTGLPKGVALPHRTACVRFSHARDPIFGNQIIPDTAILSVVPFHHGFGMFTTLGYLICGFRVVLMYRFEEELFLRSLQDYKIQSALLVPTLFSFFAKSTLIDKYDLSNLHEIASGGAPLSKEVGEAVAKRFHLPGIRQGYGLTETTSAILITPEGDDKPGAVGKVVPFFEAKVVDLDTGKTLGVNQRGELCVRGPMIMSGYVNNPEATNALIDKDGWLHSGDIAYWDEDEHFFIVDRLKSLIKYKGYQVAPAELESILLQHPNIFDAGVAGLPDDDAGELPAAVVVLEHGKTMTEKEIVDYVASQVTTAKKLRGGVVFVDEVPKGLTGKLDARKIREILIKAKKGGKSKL
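Purified P. pyralis luciferase (10nM final) with 10uM D-luciferin and 10uM ATP (Km levels) in 50mM Tris acetate pH 7.5, 10mM Mg acetate, 0.01% Tween-20, 0.05% BSA; qHTS 6-point titration, ~60 µM downward; luminescence read.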
ELG1 FLuc counter: luciferase inhibition in cell-free luciferin readout for ELG1 hits | AID 624247 | Potency, µM (doses to about 46.1 µM), for inactives: top-dose activity change, negative = inhibition, actives largely listed as inhibitors | shares compounds with ELG1 repair inh | cell-free firefly luciferase luminescence counter-screen, ViewLux | hit rate 3% among 350; also: % is scaled to controls: 0 for no effect and ±100 for the full control effect
ELG1-Luc inh: confirmation of human ELG1-dependent DNA repair inhibitors; shares compounds with ELG1 repair inh; HEK293T ELG1-luciferase levels, luminescence; cells co-treated with 5-fluorouridine; Potency, µM (highest dose often 46.1 µM), without a hit: at the highest dose activity change, negative = inhibition, usual class: inhibitors; hit rate 68% among 670; AID 624248; also: % is scaled to controls: 0 for no effect and ±100 for the full control effect; nearly all actives have a fitted effect of over 55% in size
ELG1-Luc MMS: MMS-stimulated human ELG1 repair inhibition, confirmed. shares compounds with ELG1 repair inh. HEK293T luciferase-tagged ELG1 level, MMS stimulated. Potency, µM (highest dose often 46.1 µM), inactives show at the top dose activity change, negative = inhibition, usual class: inhibitors. hit rate 53% among 670; also: % is scaled to controls: 0 for no effect and ±100 for the full control effect; nearly all actives have a fitted effect of over 60% in size
ELG1 5-FU: confirmation of ELG1 repair inhibitors: viability with 5FU; shares compounds with ELG1 repair inh; cell viability with 5-FU, ELG1-dependent repair; 670 tested, under 10 active; Potency, µM (doses to about 46.1 µM), without a hit: at the top dose activity change, negative = viability loss, actives largely listed as cytotoxic;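 also: ELG1-luc HEK293T cells cotreated with 5-fluorouridine at 10 µM final; viability measured 16 h after compound addition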
ELG1 MMS viab: confirmation of ELG1 repair inhibitors: viability with MMS. Potency, µM (series often up to 46.1 µM), inactives show at the top dose activity change, negative = viability loss, most hits filed as cytotoxic. Cell viability with MMS, ELG1-dependent DNA repair. shares compounds with ELG1 repair inh. hit rate 33% among 670;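 also: ELG1-luc HEK293T cells co-treated with 10 µM MMS; viability read 16 h after compound addition; % is scaled to controls: 0 for no effect and ±100 for the full control effect; nearly all actives have a fitted effect of over 60% in size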
ELG1 unstim viab: affects unstimulated cell viability, ELG1 hit counter-screen; shares compounds with ELG1 repair inh; cell viability counter-screen, unstimulated, luminescence; Potency, µM (top dose mostly 45.9 µM), for inactives: at the top dose activity change, negative = loss of viability, usual class: cytotoxic; hit rate 8% among 900;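 also: compound exposure lasted 16 hours before reading; % is scaled to controls: 0 for no effect and ±100 for the full control effect; nearly all actives have a fitted effect of over 55% in size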
FLuc enzyme: inhibits purified firefly luciferase, counter-screen for ELG1 hits. hit rate 10% among 350. Potency, µM (series often up to 57.5 µM), for inactives: at the top dose activity, negative = inhibition, actives largely listed as inhibitors. AID 624253. shares compounds with ELG1 repair inh. purified firefly luciferase, luminescence counter-screen; also: % is scaled to controls: 0 for no effect and ±100 for the full control effect
Numbers without * were called inactive; u = inconclusive; x = not tested or not shown; [ ] = another dose, or the depositor's remark. Only some compounds are listed: those with a hit (about 9.4% of all), similar ones and a draw of the others. Calls follow the shape of the dose curve; as a rule, active = well fitted curve in the direction sought with a large enough effect; inconclusive = small, poorly fitted or top-dose-only effect, or another doubt; inactive = no such curve, though single readings can be large; an effect the other way counts as inactive or inconclusive. Potency is read from the fitted curve at half-maximal effect.

SMILES	SMN2 splice up	Rab9 prom act	ELG1 genotox	ELG1 repair inh	NPC1 promoter act	FLuc counter	ELG1-Luc inh	ELG1-Luc MMS	ELG1 5-FU	ELG1 MMS viab	ELG1 unstim viab	others
CC[C@@]12CCCN3CCc4c(n(c5ccccc45)[C@](O)(C(=O)OC)C1)C32 (some centres undefined)	-5%	x	x	x	x	x	x	x	x	x	x
COc1ccc2c(C)c(CCC(=O)NCCc3ccccc3OC)c(=O)oc2c1	-1%	x	x	x	x	-2%	x	x	x	x	x
O=C(c1cn(-c2ccccc2)nc1-c1ccc(F)cc1)N1CCOCC1	-2%	6%	2%	-14%	3%	u	x	x	x	x	x
CC(C)(C)OC(=O)NCc1ccc(NC(=O)c2nc[nH]c2C(=O)NCCCNC(=O)c2[nH]cnc2C(=O)Nc2ccc(CNC(=O)OC(C)(C)C)cc2)cc1	x	x	1%	1.8µM*	x	x	2.2µM*	13µM*	u	25µM*	u
CC(/C=N/NC(=O)Cc1cccs1)=C\c1ccco1	15%	u	10%	u	u	u	x	x	x	x	x
CN1CCN(c2nc(-c3ccncc3)nc3ccccc23)CC1	2%	-2%	10%	-16%	0%	3%	u	u	-16%	-5%	u	ELG1 FLuc counter=18%;FLuc enzyme=0%
COc1cc(C(=O)NCCOc2cc(C)ccc2C(C)C)cc(OC)c1OC	x	-31%	-7%	4.6µM*	-30%	0%	14µM*	7.1µM*	-4%	5.6µM*	u
COc1ccc(CCN2C(=O)C3C4C=CC(C3C2=O)C2C(=O)N(CCc3ccc(OC)c(OC)c3)C(=O)C42)cc1OC (centres undefined)	-107%	-21%	-12%	3.3µM*	-20%	1%	u	6.3µM*	-3%	5µM*	u
Cn1cccc1C(=O)Nc1ccc(N2CCOCC2)cc1	x	x	u	u	x	x	x	x	x	x	-13%
COc1ccc(-c2cc(C(F)F)n3ncc(C(=O)N4CCc5ccccc54)c3n2)cc1	x	-42%	-14%	0.52µM*	-41%	-3%	4.5µM*	u	u	u	-11%	ELG1 FLuc counter=19%;FLuc enzyme=4%
COc1ccc(OC)c(NC(=O)c2ccc3c(=O)n(CCc4ccccc4)c(=S)[nH]c3c2)c1	-48%	-17%	1%	1.5µM*	-20%	3%	u	0.56µM*	-11%	0.63µM*	u
CCS(=O)(=O)c1ccc(O)c(NC(=O)Nc2ccccc2)c1	1%	3%	0%	14%	-1%	-27%	x	x	x	x	x
